aDG glyco act – alpha-DG glycosylation activation. Pro5-aDG cells, alpha-DG glycosylation AlphaScreen (IIH6); 0% Pro5, 100% B10-LARGE cell signal. activation, % at 10 µM. 0.22% of 360,000 active. AID 624168;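 active = activation of at least 8% versus controls, or a plate z-score of at least 8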;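 also: Pro5 are CHO cells carrying HIG-tagged alpha-DG that lacks glycosylation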
FAS-TE inh – blocks the thioesterase domain of human fatty acid synthase; P49327; recombinant FAS-TE, OMFH fluorogenic substrate, fluorescence endpoint; inhibition, % at 15 µM; 0.67% of 360,000 active;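 active = compounds whose normalised, plate-corrected inhibition of enzyme fluorescence in the single-dose primary screen is 50% or more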
Target sequence (P49327 whole entry, looked up, the tested form may be a part): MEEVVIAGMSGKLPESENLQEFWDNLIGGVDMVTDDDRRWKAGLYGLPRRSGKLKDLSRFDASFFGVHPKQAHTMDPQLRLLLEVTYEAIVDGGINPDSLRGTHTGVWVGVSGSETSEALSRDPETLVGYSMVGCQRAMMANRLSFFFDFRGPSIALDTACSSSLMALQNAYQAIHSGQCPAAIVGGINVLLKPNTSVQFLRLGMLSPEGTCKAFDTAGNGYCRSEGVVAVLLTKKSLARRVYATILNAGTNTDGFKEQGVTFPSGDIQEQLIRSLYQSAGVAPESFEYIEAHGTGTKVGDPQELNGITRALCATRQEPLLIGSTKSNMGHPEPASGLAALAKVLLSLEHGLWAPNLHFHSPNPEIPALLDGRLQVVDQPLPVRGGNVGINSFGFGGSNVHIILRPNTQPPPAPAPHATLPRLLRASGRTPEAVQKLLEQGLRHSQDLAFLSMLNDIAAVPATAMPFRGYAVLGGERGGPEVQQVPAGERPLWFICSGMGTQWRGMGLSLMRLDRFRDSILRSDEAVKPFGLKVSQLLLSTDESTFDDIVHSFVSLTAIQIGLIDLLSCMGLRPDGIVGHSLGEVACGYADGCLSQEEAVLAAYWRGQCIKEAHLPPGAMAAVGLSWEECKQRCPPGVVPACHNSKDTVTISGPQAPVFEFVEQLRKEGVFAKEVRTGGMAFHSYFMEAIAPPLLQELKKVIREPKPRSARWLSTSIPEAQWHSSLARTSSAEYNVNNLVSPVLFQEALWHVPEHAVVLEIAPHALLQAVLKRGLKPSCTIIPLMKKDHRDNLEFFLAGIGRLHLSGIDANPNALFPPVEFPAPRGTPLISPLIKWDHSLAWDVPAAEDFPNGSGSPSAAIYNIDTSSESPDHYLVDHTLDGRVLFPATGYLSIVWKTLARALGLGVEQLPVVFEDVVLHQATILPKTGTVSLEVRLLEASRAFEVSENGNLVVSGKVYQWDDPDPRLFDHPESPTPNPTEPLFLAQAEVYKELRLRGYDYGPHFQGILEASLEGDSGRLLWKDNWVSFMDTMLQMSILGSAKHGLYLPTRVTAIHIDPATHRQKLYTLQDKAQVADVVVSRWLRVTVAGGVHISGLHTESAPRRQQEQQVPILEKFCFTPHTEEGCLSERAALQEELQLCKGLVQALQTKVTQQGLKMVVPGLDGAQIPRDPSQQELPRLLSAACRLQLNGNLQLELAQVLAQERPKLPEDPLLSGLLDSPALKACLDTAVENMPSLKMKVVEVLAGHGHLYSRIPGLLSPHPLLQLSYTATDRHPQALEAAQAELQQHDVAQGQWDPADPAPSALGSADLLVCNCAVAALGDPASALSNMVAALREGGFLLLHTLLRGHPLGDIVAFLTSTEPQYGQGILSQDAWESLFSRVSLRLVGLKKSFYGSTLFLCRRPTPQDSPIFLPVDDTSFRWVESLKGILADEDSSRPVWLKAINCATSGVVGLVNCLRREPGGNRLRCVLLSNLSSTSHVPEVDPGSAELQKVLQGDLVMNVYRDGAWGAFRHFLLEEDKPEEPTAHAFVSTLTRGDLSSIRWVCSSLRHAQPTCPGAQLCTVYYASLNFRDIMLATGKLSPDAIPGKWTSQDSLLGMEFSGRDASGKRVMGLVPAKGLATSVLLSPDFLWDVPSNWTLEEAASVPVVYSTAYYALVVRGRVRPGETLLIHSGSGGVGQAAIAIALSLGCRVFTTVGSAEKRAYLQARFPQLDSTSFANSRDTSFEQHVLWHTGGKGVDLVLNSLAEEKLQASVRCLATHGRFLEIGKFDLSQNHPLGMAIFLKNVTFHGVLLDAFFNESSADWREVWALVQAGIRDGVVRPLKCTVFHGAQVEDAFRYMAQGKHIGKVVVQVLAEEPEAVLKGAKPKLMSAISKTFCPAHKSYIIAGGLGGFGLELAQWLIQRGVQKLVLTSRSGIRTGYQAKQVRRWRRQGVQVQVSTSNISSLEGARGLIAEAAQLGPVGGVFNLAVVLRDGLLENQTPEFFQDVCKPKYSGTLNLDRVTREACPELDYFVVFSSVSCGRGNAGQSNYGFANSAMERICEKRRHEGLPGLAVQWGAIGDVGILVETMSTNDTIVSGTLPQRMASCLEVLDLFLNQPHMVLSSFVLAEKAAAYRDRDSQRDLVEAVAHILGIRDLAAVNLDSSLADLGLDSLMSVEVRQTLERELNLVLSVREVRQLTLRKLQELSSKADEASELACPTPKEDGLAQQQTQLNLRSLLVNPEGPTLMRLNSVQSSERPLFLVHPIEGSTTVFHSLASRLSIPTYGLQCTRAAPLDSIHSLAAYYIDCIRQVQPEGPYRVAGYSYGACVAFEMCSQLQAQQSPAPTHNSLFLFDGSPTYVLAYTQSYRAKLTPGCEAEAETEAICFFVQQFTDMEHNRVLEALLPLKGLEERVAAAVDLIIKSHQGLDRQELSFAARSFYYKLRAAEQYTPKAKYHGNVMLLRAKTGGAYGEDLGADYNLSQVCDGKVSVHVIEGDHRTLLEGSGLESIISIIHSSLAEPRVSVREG
PfGluPho inh – PfG6PD (Plasmodium falciparum) enzyme inhibition; 0.78% of 350,000 active; PfGluPho enzyme, NADPH resazurin-diaphorase fluorescence; inhibition, % at 20 µM;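 active = inhibition reaching at least a set limit at 20 µM in the primary screen, cut at about 59% in these data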
H9c2 protect – protects H9c2 cardiomyocytes from peroxide injury | H2O2 injury protection, ATPLite, 2 h | protection from H2O2 cell death, % at 20 µM | 0.63% of 360,000 active | AID 588492;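 active = compounds giving at least 50% protection of heart cells from peroxide-induced death in the single-dose screen, raw or plate-pattern-corrected value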
CRFR2-BP ag – agonists of human CRF-binding protein/CRF-R2 receptor complex; HEK293 CRF-R2/CRF-BP, calcium dye fluorescence (FLIPR); percent of saturating CRF peptide response; activation, % at 13.2 µM; 0.46% of 350,000 active;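 active = activation of at least 50%, plus an integration ratio under a set limit after plate pattern correction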
CRFR2-BP antag – antagonists of CRF-binding protein/CRF-R2 receptor complex; 0.59% of 350,000 active; HEK293 CRF-R2/CRF-BP, CRF-induced calcium fluorescence; inhibition, % at 11.8 µM;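 active = inhibition of the ligand-induced calcium signal above about 50% at the single tested concentration, limit read from the data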
aDG conf – alpha-DG glycosylation activation, confirmation; 17% of 600 active; activation, % at 10 µM (by protocol); Pro5-aDG cells, IIH6 AlphaLISA; scaled to LARGE-overexpressing B10 cells as 100%; shares compounds with aDG glyco act;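 active = activation of at least 7% in one or more replicates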;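 also: cells exposed to compound for two days before detection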
A number is an active result; 0 = inactive; - = no result given. The list is not random: actives were taken first. Their share in the collection is about 3.2%.

SMILES	aDG glyco act	FAS-TE inh	PfGluPho inh	H9c2 protect	CRFR2-BP ag	CRFR2-BP antag	aDG conf
O=S(=O)(c1ccc(Cl)cc1)N1CCN(c2ncnc3sccc23)CC1	4.8	0	0	0	0	0	0
O=C(NC(=S)NCc1cccnc1)c1cc(Br)ccc1Cl	3.5	0	0	0	0	0	0
CCOC(=O)c1ccc2c(c1)n(CC)c(/C=C/N(C)c1ccccc1)[n+]2CC	0	0	0	0	0	0	-
Cc1cc(NC(=O)CSc2c3c(nc4ccccc24)CCC3)no1	8.2	0	0	0	0	0	0
Nc1cc2c3ccccc3ccc2c2ccccc12	4.7	0	0	0	0	0	0
CCC1(CC)NC(=O)N(CC(=O)Nc2sc3c(c2C(N)=O)CCC3)C1=O	0	0	0	0	0	0	-
CCOC(=O)C1CCCN(S(=O)(=O)c2ccc(S(=O)(=O)N3CCCC3)cc2)C1 (stereo unspecified)	4.5	0	0	0	0	0	0
CC1CCCN(C(=O)c2ccc(NS(=O)(=O)c3cccc([N+](=O)[O-])c3)cc2)C1 (stereo unspecified)	0	0	0	0	0	0	-
COc1ccc(-c2noc(CCC(=O)NCc3cccnc3)n2)cc1	0	0	0	0	0	0	-
Clc1ccc(-c2nc3c4ccccc4ccn3c2CC2CCCCC2)cc1	22	0	-	-	-	-	0
O=C(CN1C(=O)c2ccccc2S1(=O)=O)NCCSCc1ccco1	79.9	0	0	0	0	0	0
Cc1ccc(OCC(=O)Nc2ccc([N+](=O)[O-])cc2)cc1	0	0	0	0	0	0	-
CC(Sc1ccc(S(=O)(=O)N2CCOCC2)cn1)C(=O)Nc1ccc(Cl)cc1Cl (stereo unspecified)	0	0	0	0	0	0	-
CN(CC(=O)N1CCCC1)S(=O)(=O)c1ccc2ccccc2c1	0	0	0	0	0	0	-
CC1(C)CC(=O)C2=C(C1)N=C1SCCC(=O)N1C2c1cccc([N+](=O)[O-])c1 (stereo unspecified)	0	0	0	0	0	0	-
Cc1ccc(-n2c(SCC(N)=O)nnc2-c2ccco2)cc1	4.3	0	0	0	0	0	0
C[C@H](CO)N1C[C@H](C)[C@@H](CN(C)C(=O)NC2CCCCC2)Oc2ccc(NC(=O)C3CC3)cc2C1=O	0	0	0	0	0	0	-
COc1ccc2c(C)c(Cl)c(=O)oc2c1	0	0	0	0	0	0	-
CCC1CCCCN1C(=O)CN1C(=O)c2ccccc2S1(=O)=O (stereo unspecified)	3.3	0	0	0	0	0	0
c1csc(Cn2nnnc2CN2CCN(c3nc4ccccc4s3)CC2)c1	6.0	0	0	0	0	0	2.8
O=C(CCN1C(=O)c2ccccc2C1=O)NCc1ccc(Cl)cc1	2.7	0	0	0	0	0	0
Cc1cc(CNC(=O)COc2cc(F)ccc2[N+](=O)[O-])c2ccccc2n1	8.2	0	0	0	0	0	0
O=C(/C=C/c1ccc2c(c1)OCO2)N1CCN(c2ccc(Cl)cc2)CC1	15.0	0	0	0	0	0	0
COc1ccccc1/C=C/C1(C(=O)NC2CCCC2)CC(=O)N1c1ccccc1 (stereo unspecified)	0	0	0	0	0	0	-
CCCN(CCC)C(=O)c1ccc2nc(-c3ccc(OC)c(OC)c3)c(-c3ccc(OC)c(OC)c3)nc2c1	0	0	0	0	0	0	-
SMILES	aDG glyco act	FAS-TE inh	PfGluPho inh	H9c2 protect	CRFR2-BP ag	CRFR2-BP antag	aDG conf
CCOc1cccc(-c2cc(N3CCN(CCO)CC3)n3nccc3n2)c1	6.0	0	-	0	-	-	0
Cn1c(Br)nc2c1c(=O)n(Cc1ccccc1)c(=O)n2C	2.4	0	0	0	0	0	0
CCCC[C@@H]1C=C(C(=O)O)[C@H](c2ccc(Br)cc2)N1S(=O)(=O)c1ccc(C)cc1	0	0	0	0	0	0	-
Cc1cccc2cc(CN(CCCN(C)C)C(=S)NCCc3ccccc3)c(=O)[nH]c12	4.7	0	0	0	0	0	0
CCCC(=O)c1ccc(N2CCN(C(=O)c3ccccc3)CC2)c(F)c1	0	0	0	0	0	0	-
CC(=O)c1c(COC(=O)c2ccc(C)cc2)nc2ccccc2[n+]1[O-]	2.8	0	0	0	0	0	0
CN(C)c1ccc(N=C/C=C2\N(C)c3ccccc3C2(C)C)cc1	0	0	0	0	0	0	-
CCCCCOc1ccc(/C(C)=N/NC2=NCCN2)cc1	1.6	0	0	0	0	0	8.6
Cc1ccc(N(CC(=O)N2CCCCCC2)S(C)(=O)=O)c(C)c1	0	0	0	0	0	0	-
Cc1cc(C)n(CCNC(=O)[C@H]2O[C@@H](n3ccc(=O)[nH]c3=O)[C@H](O)[C@@H]2O)n1	21.2	0	-	0	-	-	0
COc1ccc(-c2nn(-c3ccccc3)cc2/C=N/NS(=O)(=O)c2ccccc2)cc1	0	0	0	0	0	0	-
Nc1nonc1-c1nc2ccccc2n1CC(=O)N/N=C/c1ccc(-c2cccc(C(=O)O)c2)o1	0	0	0	0	0	0	-
Clc1cccc(-c2nc3c4ccccc4ccn3c2CC2CCCCC2)c1	11	0	-	0	-	-	0
CCc1cc(C(=O)c2ccc(C)cc2)c(NC(=O)CCl)s1	10	0	0	0	0	0	0
O=C(Nc1nc(-c2ccccc2)cs1)c1ccc(N2CCOCC2)c([N+](=O)[O-])c1	0	0	0	0	0	0	-
CN1CC(=O)N(CC(=O)Nc2ccc(Cl)c(C(F)(F)F)c2)C1=O	5.9	0	0	0	0	0	0
Cc1cccc(NC(=O)CN2C(=O)S/C(=C\c3ccc(O)c([N+](=O)[O-])c3)C2=O)c1	0	0	0	0	0	0	-
CCCC(=O)c1ccc(N2CCN(C(=O)c3ccccc3Br)CC2)c(F)c1	5.2	0	0	0	0	0	0
COc1cccc(-c2cc(C(=O)Nc3nc4ccccc4s3)c3ccccc3n2)c1	0	0	0	0	0	0	-
Cc1nnc(SCC(=O)NC2CCCc3ccccc32)n1-c1ccccc1 (stereo unspecified)	7.0	0	0	0	0	0	0
CCOC(=O)[C@]12CCC=C1N(Cc1ccccc1)C(=O)[C@H](CC(=O)NCCCCc1ccccc1)C2	0	0	-	-	-	-	-
CN1CCN(c2nc3ccccn3c(=O)c2/C=C(\C#N)S(=O)(=O)c2ccc(Cl)cc2)CC1	0	0	0	0	0	0	-
O=C(Nc1nc2c(s1)CCCC2)c1ccc(N2C(=O)CCC2=O)cc1	0	0	0	0	0	0	-
CC(=O)c1ccc(-c2cnc3c(NC=O)cc(-c4ccc(N5CCN(C)CC5)cc4)cn23)cc1	0	0	-	0	-	-	-
Oc1ccccc1C=NCCN=Cc1ccccc1O	0	0	0	0	0	0	-
O=C(CSc1nc2ccccc2s1)CSc1nc2ccccc2s1	6.8	0	0	0	0	0	0

Screening data: PubChem, Sanford-Burnham Center for Chemical Genomics
